Vaccinia Venus: vaccinia inhibition (Venus reporter); Vaccinia virus Venus reporter expression, fluorescence; Potency, µM (highest dose often 36.5 µM), without a hit: top-dose activity change, negative = inhibition, actives largely listed as inhibitors; actives 0.46% (n = 330,000); AID 720580; calls by dose curve; tested in A549 cells; also: nearly all actives have a fitted effect of over 30% in size
VACV mCherry inh: inhibitors of vaccinia virus infection (mCherry reporter signal); Potency, µM (doses to about 36.5 µM), for the others: at the highest dose activity change, negative = inhibition, usual class: inhibitors; Vaccinia virus mCherry reporter infection, fluorescence; actives 0.63% (n = 310,000); calls by dose curve; tested in A549 cells; also: nearly all actives have a fitted effect of over 35% in size
AMA1-RON2 inh: inhibitors of Plasmodium falciparum AMA1-RON2 interaction. AlphaScreen AMA1-biotinylated RON2 peptide binding. Potency, µM (highest dose often 58.2 µM), for the others: at the highest dose activity change, negative = inhibition, usual class: inhibitors. actives 0.2% (n = 360,000). AID 720542;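 also: 0% = vehicle wells and -100% = peptide control; nearly all actives have a fitted effect of over 45% in size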
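AMA1 (3D7) with his tag at 25 nM final met compounds first, then biotinylated RON2 peptide at 25 nM; detection used donor plus acceptor beads, 10 µg/mL apiece, read by AlphaScreen after 30 min at room temperature.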
Pf growth 48h: inhibits P. falciparum growth in the first generation, 48 h; P. falciparum luciferase growth in erythrocytes, 48 h; Potency, µM (highest dose often 28.7 µM), inactives show at the highest dose activity change, negative = inhibition, hits mostly inhibitors; actives 5.9% (n = 310,000)
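Erythrocytes infected with P. falciparum carrying an integrated firefly luciferase reporter (2% hematocrit, 0.1% parasitemia final) were exposed to compounds in RPMI 1640 with 0.5% Albumax at 37 C, 5% CO2. Growth inhibition was scored as reduced luminescence.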
Pf growth 96h: P. falciparum growth inhibition at 96 hour, primary screen for plastid delayed-death inhibitors; Potency, µM (highest dose often 28.7 µM), for the others: at the highest dose activity change, negative = inhibition, usual class: inhibitors; AID 504834; P. falciparum luciferase reporter growth, 96 h; actives 6.9% (n = 320,000)
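Erythrocytes infected with luciferase-expressing P. falciparum were dispensed at 2% hematocrit and 0.05% parasitemia (final), then incubated with compounds 96 hours at 37 C in 5% CO2. Luminescence after detection reagent addition reported growth.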
Numbers without * were called inactive; [ ] = remark or other dose. Compounds with a hit are over-represented: about 8.7% of the library has one in this group of screens. Unless noted, calls follow the shape of the dose curve; as a rule, active = well fitted curve in the direction sought with a large enough effect; inconclusive = small, poorly fitted or top-dose-only effect, or another doubt; inactive = no such curve, though single readings can be large; an effect the other way counts as inactive or inconclusive. Unless noted, % is scaled to controls: 0 for no effect and ±100 for the full control effect; potency is read from the fitted curve at half-maximal effect.

For Cc1cccc(N2C(N)=NC(N)=NC23CCCCC3)c1 the results were Vaccinia Venus -6%, VACV mCherry inh -14%, AMA1-RON2 inh -11%, Pf growth 48h 2.1µM* and Pf growth 96h inconclusive.
For COc1cc(-c2ccc3c(=O)c4ccccc4sc3c2)cc(OC)c1OC the results were Vaccinia Venus 14µM*, VACV mCherry inh -33% and AMA1-RON2 inh 0%.
`Cc1ccc(C(=O)Nc2cccc(S(=O)(=O)N3CCCCC3)c2)cc1[N+](=O)[O-]` gave AMA1-RON2 inh -9%, Pf growth 48h 4.7µM* and Pf growth 96h 8.3µM*.
For Cc1cccc(C)c1NC(=O)Cn1c(=O)n(CCC(=O)NCc2ccccc2Cl)c(=O)c2sccc21 the results were Vaccinia Venus 19% and VACV mCherry inh 5%.
COc1ccc2[nH]c(C(=O)N/N=C/c3ccccc3OC)cc2c1 was read as AMA1-RON2 inh -2% and Pf growth 96h inconclusive.
`O=C1c2ccccc2CN1c1ccccc1` gave Vaccinia Venus -6%, VACV mCherry inh inactive, AMA1-RON2 inh -6%, Pf growth 48h 96% and Pf growth 96h 4.1µM*.
For O=C(NCC(c1ccc(F)cc1)N1CCOCC1)c1ccc(Br)o1 (stereo not given) the results were Vaccinia Venus -12%, VACV mCherry inh -12%, AMA1-RON2 inh 32%, Pf growth 48h -12% and Pf growth 96h inconclusive.
For CC1CN(S(=O)(=O)c2cc(C(=O)N(CCc3ccccc3)Cc3ccccc3)ccc2Cl)CC(C)O1 (stereo not given) the results were Vaccinia Venus -14%, VACV mCherry inh -26%, AMA1-RON2 inh 5%, Pf growth 48h 5.2µM* and Pf growth 96h 5.2µM*.
For Cc1cc(C)cc(NC(=O)c2cc(S(=O)(=O)N3CCOCC3)cn2C)c1 the results were Vaccinia Venus -3% and VACV mCherry inh -11%.
For O=C(Nc1ccccc1)N1CCC(C(=O)N(Cc2ccco2)Cc2cccs2)CC1 the results were AMA1-RON2 inh 9%, Pf growth 48h inconclusive and Pf growth 96h 1.7µM*.
`CCOc1cc(N2CCOCC2)c(OCC)cc1NC(C)C(=O)N1CCC(C)CC1` (stereo not given) gave Vaccinia Venus -16%, VACV mCherry inh inactive, AMA1-RON2 inh -17%, Pf growth 48h 10µM* and Pf growth 96h inconclusive.
For O=S1(=O)CC(O)C(Nc2ccc(Cl)cc2)C1 (stereo not given) the results were Vaccinia Venus -13%, AMA1-RON2 inh 7%, Pf growth 48h 10% and Pf growth 96h 3.7µM*.
For O=C(Nc1nc(-c2ccccc2)cs1)c1ccco1 the results were Vaccinia Venus -8%, VACV mCherry inh inactive, AMA1-RON2 inh -11%, Pf growth 48h 82% and Pf growth 96h 3%.
`O=C(C[n+]1ccccc1Br)c1ccc2c(c1)CCCC2` gave Vaccinia Venus -8% and VACV mCherry inh -15%.
`CC(CN1CCC(n2nccc2NC(=O)CCCc2ccccc2)CC1)c1ccccc1` (stereo not given) gave AMA1-RON2 inh -10%, Pf growth 48h 15µM* and Pf growth 96h 12µM*.
Screening COc1ccccc1/C=C/C(=O)c1ccccc1 returned Vaccinia Venus -10%, VACV mCherry inh inactive, AMA1-RON2 inh 1%, Pf growth 48h 46% and Pf growth 96h 37%.
For COc1ccccc1N1CCN(C(=O)CCC(=O)Nc2nnc(C(C)C)s2)CC1 the results were Vaccinia Venus 0%, VACV mCherry inh inactive, AMA1-RON2 inh -11%, Pf growth 48h -5% and Pf growth 96h 12µM*.
Screening CCN(CC)Cc1c[nH]c2ccccc12 returned Vaccinia Venus -19%, AMA1-RON2 inh -3%, Pf growth 48h inconclusive and Pf growth 96h 8.3µM*.
Screening CCOC(=O)c1cc(-c2ccccc2)nn1CC1CC(c2ccc(Cl)cc2)=NO1 (stereo not given) returned Vaccinia Venus -3%, VACV mCherry inh -7% and AMA1-RON2 inh 1%.
Screening Cc1ccc2nc(NC(=O)CCNS(=O)(=O)c3cccs3)sc2c1 returned Vaccinia Venus inconclusive, VACV mCherry inh inconclusive, AMA1-RON2 inh -10%, Pf growth 48h 6% and Pf growth 96h 89%.
CC(C)=CCN1CCN(Cc2cccn2-c2nccs2)CC1CCO (stereo not given) was read as Vaccinia Venus -9%, VACV mCherry inh inactive, AMA1-RON2 inh -5%, Pf growth 48h -12% and Pf growth 96h 10µM*.
For Cc1cccc(/C=N/NC(=O)c2cc(Br)ccc2OCc2ccccc2)n1 the results were Vaccinia Venus inconclusive, VACV mCherry inh inconclusive, AMA1-RON2 inh 25%, Pf growth 48h inconclusive and Pf growth 96h -5%.
O=C(Cn1nc2c(cc1=O)CCCC2)NCc1ccccc1 was read as Vaccinia Venus -4% and VACV mCherry inh -14%.
For Cc1cc(C)n(CC(O)COCc2ccccc2)n1 (stereo not given) the results were AMA1-RON2 inh 0%, Pf growth 48h 6% and Pf growth 96h 12µM*.
`CCOc1ccccc1C(=O)Nc1cc(C(=O)NCC(C)C)ccc1Cl` gave Pf growth 48h 7.4µM* and Pf growth 96h 1.7µM*.
COc1cc(OC)cc(C(=O)Nc2ccc3nc4n(c(=O)c3c2)CCCC4)c1 was read as AMA1-RON2 inh -1%, Pf growth 48h inconclusive and Pf growth 96h 14%.
Screening N#C/C(=C\c1ccc(-c2ccc(C(=O)O)cc2)o1)C(=O)Nc1ccccc1C(=O)O returned Vaccinia Venus -5% and VACV mCherry inh -19%.
For c1ccc(-c2cnnc(-c3ccccn3)n2)cc1 the results were Vaccinia Venus -8%, VACV mCherry inh -9% and AMA1-RON2 inh 10µM*.
For Cc1ccc(-c2cn3c(n2)sc2cc(C(=O)NC4CCCc5ccccc54)ccc23)cc1 (stereo not given) the results were Vaccinia Venus -20% and VACV mCherry inh -22%.
For Cc1ccn2cc(C(=O)Nc3nnc(C)s3)nc2c1 the results were Vaccinia Venus -2%, VACV mCherry inh -6%, AMA1-RON2 inh 54%, Pf growth 48h 63% and Pf growth 96h 4.1µM*.

Screens (PubChem)
